Measurements published in PubChem BioAssay (NCI).
This is part of a sample that, as a whole, favours compounds with a hit. Of some 83,000 tested, about 20% had one in any assay.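 Single-concentration screen, 48 h exposure, 96-well plates. Endpoint: percent growth. Below 10 = active.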 A number with no mark means an inactive call. The source made the active and inactive calls.

These compounds were tested on NCI-H522 lung (assay: NCI-60 one-dose screen, 48 h (100 = growth as untreated, 0 = no growth, -100 = all killed)). Settings: 10 µM unless noted.

Compound	growth
CC[C@H](C)[C@H](NC(=O)c1ccccn1)C(=O)N(C)[C@H](C[C@@H](OC(C)=O)c1nc(C(=O)N[C@@H](Cc2ccccc2)C[C@H](C)C(=O)OC)cs1)C(C)C	-33.8% (active)
O=[N+]([O-])c1cnc[nH]1	106%
CC(=O)O[C@H]1CC[C@]2(C)[C@H]3CC[C@]4(C)[C@@H](OC(C)=O)CC[C@H]4[C@@H]3[C@@H](C)[C@]2(O)C1	94.8%
CCN(CC)CCOC(=O)C(OC(C)C)(c1ccccc1)c1ccccc1	82.3%
O=C1NC(=O)C(=Cc2cccn2CCCCCn2c3ccccc3c(=O)c3ccccc32)C(=O)N1	90.5%
COc1ccc(Nc2ccc([N+](=O)[O-])cc2[N+](=O)[O-])cc1CN(CCCl)CCCl	21.1%
CCCC[C@H](NC(=O)[C@H]1CCCCN1C)C(=O)N(C)[C@H](C[C@@H](OC(C)=O)c1nc(C(=O)N[C@@H](Cc2ccccc2)C[C@H](C)C(=O)OCC)cs1)C(C)C	-25% (active)
Nc1c(F)cc(-c2nc3cc(F)ccc3[se]2)cc1F	84.8%
COC(=O)[C@H](Cc1ccccc1)NC(=O)c1csc([C@@H](C[C@H](C(C)C)N(C)C(=O)[C@@H](NC(=O)[C@H]2CCCCN2C)C2CC2)OC(C)=O)n1	-28.7% (active)
COC(=O)[C@@H](C)C[C@H](Cc1ccccc1)NC(=O)c1nc([C@@H](C[C@H](C(C)C)N(C)C(=O)[C@@H](NC(=O)[C@H]2CC(=O)CCN2C)C(C)C)OC(C)=O)sc1C(C)C	-30.5% (active)
CC(C)=CCC[C@H](C(=O)O)[C@@H]1CC[C@]2(C)C3=C(CC[C@@]12C)[C@@]1(C)CC[C@H](O)C(C)(C)[C@@H]1CC3	60.8%
C=CC[PH+](c1ccccc1)c1ccccc1.C=CC[PH+](c1ccccc1)c1ccccc1.[Cl][Pt][Cl]	9.41% (active)
CN1CCC(O)(c2ccc(F)cc2)C(C(=O)c2ccc(F)cc2)C1 (configuration not stated)	78.9%
COc1ccc2c(c1)c(-c1nc(-c3c[nH]c4ncccc34)cs1)cn2CCN1CCOCC1	44.5%
COC(=O)[C@@H](C)C[C@H](Cc1ccccc1)NC(=O)c1csc([C@@H](C[C@H](C(C)C)N(C)C(=O)[C@@H](NC(=O)[C@H]2CCCCN2C)C(C(F)(F)F)C(F)(F)F)OC(C)=O)n1	-8.2% (active)
CN1CC(=O)N(O)C1(C)c1cccnc1 (configuration not stated)	95.2%
COc1cc(/C=C/[N+](=O)[O-])cc(OC)c1	-40.1% (active)
CC12CCC3C(CCC4Cc5[nH]c6ccccc6c5CC43C)C1CCC2O (configuration not stated)	26.4%
COC(=O)C12CC(NC(=O)c3csc([C@@H](C[C@H](C(C)C)N(C)C(=O)[C@@H](NC(=O)[C@H]4CCCCN4C)C(C)C)OC(C)=O)n3)(C1)C2	-23.6% (active)

Compound	growth
CC1CN1CCCCN1CC1C (configuration not stated)	66.4%
CC(=O)O[C@H](C[C@H](C(C)C)N(C)C(=O)[C@@H](NC(=O)[C@H]1CCCCN1C)C(C)C)c1nc(C(=O)NC2CCC(C(=O)O)CC2)cs1 (some centres not stated)	-6.59% (active)
CC[C@H](C)[C@@H]([C@@H](CC(=O)N1CCC[C@H]1[C@H](OC)[C@@H](C)C(=O)N[C@H](C)[C@@H](O)c1ccccc1)OC)N(C)C(=O)[C@@H](NC(=O)[C@@H](NC)C(C)C)C(C)C	-36.1% (active)
CCNc1nc(Cl)nc(NCC)n1	105%
CCOP(=O)(NC[C@H]1O[C@](O)(CO)[C@@H](O)[C@@H]1O)OCC	88.3%
CCCc1cc(O)c2c3c(c(=O)oc2c1)CN(C)CC3	18.4%
CCCCN1CCCC[C@@H]1C(=O)N[C@H](C(=O)N(C)[C@H](CCc1nc(C(=O)N[C@@H](Cc2ccccc2)C[C@H](C)C(=O)OC)cs1)C(C)C)[C@@H](C)CC	25.1%
O=C([O][Hg][CH2]C1COCC([CH2][Hg][O]C(=O)c2ccccc2)O1)c1ccccc1 (configuration not stated)	-53.3% (active)
CN[C@]1(c2ccccc2Cl)CCCC[C@H]1NCCCN1CCN(C)CC1	93.9%
Cn1cc(-c2csc(-c3cn(CCN4CCOCC4)c4ccc(F)cc34)n2)c2cccnc21	-0.645% (active)
CC(C)CCC1(CCCl)C(=O)NC(=O)NC1=O	104%
O=C(CCCC1CCCCC1)OCC(Cl)(Cl)Cl	96.2%
COC(=O)CC12CC(NC(=O)c3csc([C@@H](C[C@H](C(C)C)N(C)C(=O)[C@@H](NC(=O)[C@H]4CCCCN4C)C(C)C)OC(C)=O)n3)(C1)C2	10.8%
C#Cc1ccc2c(c1)C(c1ccccc1)=NCC(=O)N2C	9.39% (active)
COc1cccc2c1c(C(=O)C(=O)Nc1ccn[nH]1)cn2Cc1ccc(F)cc1	96.8%
Clc1cccc(Cl)c1Cl	65.1%
O=c1[nH]cc(N(CCCl)CCCl)c(=O)[nH]1	53.8%
CC(C)(N)Cc1ccccc1	90.9%
